Out of some 91,000 compounds screened, about 40 (0.04%) were called active. No stated cut-off is given here; in the data, active means activation above about 37%; inactive means the rest. Only a sample is shown.
Molecular target: Bifunctional epoxide hydrolase 2 (Homo sapiens) (UniProt P34913)
Assay: sEH enzyme activity enhancers – biochemical, human sEH, primary screen (AID 717)
Details: purified human sEH enzymatic activity, activator screen; at 2 µM; hits give high values

Bifunctional epoxide hydrolase 2 (Homo sapiens), sequence (P34913 whole entry, looked up): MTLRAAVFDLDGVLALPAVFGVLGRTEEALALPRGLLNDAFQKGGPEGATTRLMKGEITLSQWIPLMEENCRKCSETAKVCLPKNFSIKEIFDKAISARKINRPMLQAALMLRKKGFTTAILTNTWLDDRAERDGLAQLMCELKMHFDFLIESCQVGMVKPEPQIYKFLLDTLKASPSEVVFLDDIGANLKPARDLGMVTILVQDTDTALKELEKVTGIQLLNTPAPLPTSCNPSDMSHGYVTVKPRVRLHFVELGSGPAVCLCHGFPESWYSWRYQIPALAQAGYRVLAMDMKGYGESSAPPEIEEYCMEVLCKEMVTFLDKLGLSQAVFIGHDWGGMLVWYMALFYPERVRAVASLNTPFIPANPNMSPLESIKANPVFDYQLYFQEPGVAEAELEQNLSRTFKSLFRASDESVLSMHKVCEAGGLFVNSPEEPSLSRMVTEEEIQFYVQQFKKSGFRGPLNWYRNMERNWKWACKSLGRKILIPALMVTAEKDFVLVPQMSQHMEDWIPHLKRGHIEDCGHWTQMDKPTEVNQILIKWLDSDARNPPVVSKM

activation, inactive:
C=CCNC(=O)c1sc(SC)cc1-c1ccc(Cl)cc1 14.9%
O=C(O)/C=C/C(=O)Nc1ccc(F)cc1F 6.8%
C/C(=N\NS(=O)(=O)c1cccc([N+](=O)[O-])c1)c1cc2ccccc2o1 -6%
COc1cccc(/C=N/NC(=O)c2cccc([N+](=O)[O-])c2)c1OS(=O)(=O)c1ccc(C)cc1 -13.5%
CCC(=O)OCc1c(C(F)(F)F)nn(C)c1Oc1cccc(C(F)(F)F)c1 -5.9%
Cc1nn(CC(=O)Nc2nc3ccccc3s2)c(C)c1[N+](=O)[O-] 8%
O=C(Cn1cncn1)N/N=C/c1c2ccccc2cc2ccccc12 -1.1%
CONC(=O)c1cc(OCC(F)(F)F)ccc1OCC(F)(F)F -7.2%
CC(=O)NS(=O)(=O)c1ccc(NC(=O)/C=C/c2ccccc2Cl)cc1 -14.4%
Cc1ccc(N2CCN(/N=C/c3cccs3)CC2)cc1 1.6%
CC(C)(C)NC(=O)NC(=O)COC(=O)CCC1CCCCC1 -0.5%
Cc1cc2c(cc1C)N(C(=O)CN1C(=O)c3ccccc3C1=O)C(C)(C)c1ssc(=S)c1-2 18.1%
O=C(NCc1cccnc1)c1cccnc1Sc1ccc(Cl)cc1 17.3%
N/C(=N\OC(=O)CCc1ccccc1)c1ccc(Cl)cc1 10.5%
CC1CCN(C(NC(=O)c2ccco2)C(=O)c2ccccc2)CC1 (stereo not given) -0.4%
CCCCCCCCOC1OC(CO)C(O)C(O)C1NC(C)=O (stereo not given) -6.6%
O=C(CSc1ccccc1)Nc1ccc(NC(=O)c2ccco2)cc1 -17.6%
CC(=O)c1cnn(-c2cc(Oc3ccc(F)cc3)ncn2)c1C 7.1%
O=C(NCCCCCCCCCNC(=O)C(F)(F)F)C(F)(F)F -6.7%
O=C(Nc1ccn(Cc2ccccc2F)n1)c1ccc(COc2ccc(Cl)cc2Cl)o1 -1.7%
